# Test results: ChEMBL document CHEMBL3988442, “University of Dundee, Small-Polar-MMV Screening Library” (2021)
# Among all 48,000 compounds or so, about 13,000 (27%) showed an effect of 50% or more. The list shows a part of the results.
# Tested on: Wolbachia pipientis
# Experiment: Anti-Wolbachia Cell-Based Screen
# Format: functional
# Design: scale not given: in the data most compounds retested in dose-response had high values
# Conditions: 5 µM
row,Compound,Percent Effect [%]
1,CCc1c(C)nc2ccccc2c1N1CCC(NC(C)=O)CC1,12.09
2,NC(=O)c1cccc(CCNCc2cnc(-c3cccs3)s2)c1,-4.854
3,CC(C)c1cnc(CN(C)C2CCN(CCn3cc(C#N)cn3)C2)o1 (stereo not given),95.34
4,c1ccc(CSc2nnc(C3CC3)s2)nc1,-7.286
5,Cc1cccc(OCCC(=O)NCC(C)(C)C(N)=O)c1,-9.486
6,COc1ccccc1CC1CCCN(C(=O)c2cn[nH]c2C)C1 (stereo not given),-7.935
7,O=C(NCc1ccccc1CN1CCCC1=O)Nc1nncs1,-15.38
8,O=C(Nc1ccc(Cl)cn1)C1CCCN(Cc2ccccn2)C1 (stereo not given),22.45
9,O=C1CCc2cc(OCCN3CCc4cncnc4C3)ccc2N1,28.97
10,CCc1nc(NCC2CCCN(C(=O)C3CC3)C2)c2cnn(C)c2n1 (stereo not given),149.3
11,Cc1nc[nH]c1-c1nnc(SCC(=O)O)n1-c1ccccc1C(F)(F)F,-17.22
12,Cc1cccc(CN2CC3(CCN(Cc4ccco4)CC3)OCC2=O)n1.O=C(O)C(F)(F)F.O=C(O)C(F)(F)F,121.1
13,CN(C)C(=O)N1CC2(CCNCC2)c2cc(F)ccc21.O=C(O)C(F)(F)F,2.852
14,CC(CO)NC(=O)Nc1ccc(CC#N)cc1 (stereo not given),-17.07
15,Cc1cc(N(C)Cc2c(C)noc2C)n2nc(C)c(C)c2n1,-2.032
16,O=C(O)C(F)(F)F.O=C(O)C(F)(F)F.O=S1(=O)CCN(Cc2cccnc2)[C@H]2CCN(c3ncccn3)CC[C@H]21,0.02856
17,CC(C)Cc1cc(C(=O)NC(C)(CO)CO)n(C)n1,11.8
18,O=C(O)C(F)(F)F.OCCOCc1n[nH]c2c1CN(Cc1ccccn1)C2,-2.311
19,Cc1nc(C)n(CC2CCCN2CC(=O)Nc2nncs2)n1 (stereo not given),-3.74
20,O=C(NC[C@H]1OC[C@@H](NCc2ccc(F)cc2)[C@@H]1O)N1CCOCC1,-11.78
21,CN(C)c1ncccc1CNC(=O)N1CCCC1CN1CCCCC1 (stereo not given),7.687
22,O=C(Nc1cnccn1)[C@@H]1COC[C@H]2CN(C3CCCC3)C[C@H]21.O=C(O)C(F)(F)F,2.256
23,CN1CCN(Cc2cccnc2)C2(CCN(c3ncccn3)C2)C1=O.O=C(O)C(F)(F)F.O=C(O)C(F)(F)F (stereo not given),-6.592
24,COc1ccc2nc(NC(=O)c3c(C(=O)O)cnn3C)sc2c1,107.5
25,COC(=O)C(NC(=O)c1ccc(C)cc1C)c1cccnc1 (stereo not given),2.23
26,O=c1[nH]c2nc(NCC3CCCO3)ncc2c(=O)n1-c1cccc(F)c1 (stereo not given),-6.626
27,Cc1nnc(CN(C)CCCOc2ccc(Cl)cc2)o1,-9.497

row,Compound,Percent Effect [%]
1,Cc1n[nH]c(C)c1CNC(=O)NC1CCCN(c2ccccc2F)C1 (stereo not given),-5.16
2,Cc1ccsc1C(=O)N1CC(C(=O)NCC2CC2)C2(CCOCC2)C1 (stereo not given),12.17
3,CCc1cc(N2CCC(NC(=O)CCC3CCCO3)CC2)ncn1 (stereo not given),-4.201
4,Cc1nn(C)cc1CN1CCCCCC1c1ccc(Cl)cc1 (stereo not given),98.47
5,Cc1ccc(OC2(C(=O)N(C)Cc3ccoc3)CCNCC2)cc1,-12.66
6,Cc1cc(NC(=O)N2CCN(C)CC2C)n(C(C)(C)C)n1 (stereo not given),-1.035
7,O=C1CC2(CCCC2)C(=O)N1CC(O)COCc1ccccc1F (stereo not given),-41.58
8,CC(NCc1cc2cc(F)ccc2o1)c1nnc2n1CCCC2 (stereo not given),-7.412
9,Cc1cc(C[C@@H]2COC[C@H]2NCc2ccc(Br)s2)on1.O=C(O)CC(O)(CC(=O)O)C(=O)O,-4.105
10,COc1c(C2CCCN2C(=O)c2csc(C(C)C)n2)c(C)nn1C (stereo not given),8.615
11,COc1cccc2c1OCC(C(=O)NCCCn1nc(C)c(Cl)c1C)C2 (stereo not given),-39.79
12,COC(=O)N1CCCN(C(=O)NC2CCc3ccccc3C2)CC1 (stereo not given),-2.418
13,Cn1c(=O)[nH]c(=O)n2c(CC(=O)Nc3ccc(Cl)c(Cl)c3)cnc12,103.6
14,Cc1cc(C[C@@H]2COC[C@@H]2NC(=O)CN2CCCN(C)CC2)on1,-4.417
15,CC(COc1ccccc1F)NC(=O)N[C@@H]1C=C[C@H](CO)C1 (stereo not given in full),-7.056
16,O=C(Nc1ccccc1)N1C(CO)[C@]2(O)CC[C@H]1CC2 (stereo not given in full),93.37
17,CCOc1nnc(CNC2CCCN(c3ccc(C)nn3)C2)s1 (stereo not given),6.809
18,CC(NC(=O)NCc1ccoc1)c1ccc2c(c1)CC(=O)N2 (stereo not given),110.9
19,CCOC(=O)N1CCN(c2nc(N)c3ccccc3n2)CC1.Cl,10.93
20,Cc1ccccc1CNC(=O)N1CCC(n2cncn2)CC1,111.6
21,Cc1nc(CN2CCN(c3ccc(Cl)cn3)CC2)no1,102.8
22,Cc1ncsc1CN1CC[C@](C)(O)[C@@H](Oc2cccc(F)c2)C1,111.6
23,Cc1c[nH]c(CN2CCOC(c3ccc(Cl)c(Cl)c3)C2)c(C)c1=O (stereo not given),94.99
24,CS(=O)(=O)NC1CCCN(C(=O)NCc2ccoc2)C1 (stereo not given),92.13
25,O=C(NCc1nc[nH]n1)c1cc(COc2ccccc2F)[nH]n1,-17.12
26,CS(=O)(=O)N1CCCC12CCCN(C(=O)c1ccc3[nH]ccc3c1)C2 (stereo not given),11.97
27,CCCc1ccc(CN2CCN(C(=O)N(C)C)[C@@H]3CS(=O)(=O)C[C@@H]32)o1,6.47

row,Compound,Percent Effect [%]
1,CS(=O)(=O)NCC1CCCN(C(=O)Nc2ccccc2N2CCCC2)C1 (stereo not given),96.01
2,CC(C)N1CCn2c(COCC3CCOCC3)cnc2C1C.O=C(O)C(F)(F)F (stereo not given),6.159
3,CN(CCCc1nccn1C)c1nccc(N2CCC(O)C2)n1 (stereo not given),13.17
4,Cc1ccc(S(=O)(=O)NCCNc2cc(-n3cccc3)ncn2)c(C)c1,19.5
5,COCC1CC2(CCN(Cc3cccnc3)CC2)CN1c1ncccn1.O=C(O)C(F)(F)F.O=C(O)C(F)(F)F.O=C(O)C(F)(F)F (stereo not given),-11.87
6,CN(Cc1ccc2c(c1)OCCO2)c1ncc(S(N)(=O)=O)s1,-17.53
7,CN(C)[C@@H]1CN(Cc2ccccc2O)C[C@H]1c1cn(C)c2ccccc12.Cl,136.4
8,COc1ccc(-c2ccccc2CN)c(OC)c1,-11.71
9,O=C(CCc1ccc(Cl)s1)N1CCC(N2CCNC2=O)CC1,39.9
10,Cc1cnn(CC2CCCN2Cc2nccn2CC(F)(F)F)c1 (stereo not given),129.3
11,CCN(C(=O)COC)C(c1cccnc1)c1ccc2c(c1)CCO2 (stereo not given),2.856
12,CCOCCC(=O)N(Cc1ccncc1)C(C)CC (stereo not given),-2.407
13,CCc1ccc(C(=O)N2CCCC2c2c(C)nn(C)c2OC)o1 (stereo not given),54.64
14,CCOCC1CN(C(=O)CS(C)(=O)=O)Cc2cnn(C)c21.O=C(O)C(F)(F)F (stereo not given),16.84
15,Cn1cc(CCC(=O)N2CCCN(c3ncccc3C#N)CC2)cn1,89.9
16,COc1cc(C(=O)N2CCC(O)(CN3CCOCC3)C(C)(C)C2)ccn1 (stereo not given),1.548
17,N#Cc1nccnc1NCCC1CCN(CC(F)(F)F)CC1,-10.09
18,CN(C(=O)CN1CCCC1=O)C1CCCN(C2Cc3ccccc3C2)C1 (stereo not given),-3.019
19,Cc1cc(C(=O)N2CCN[C@H](C)C2)c2ccc(F)cc2n1,95.19
20,CC(C)C(O)C(C)(C)CNC(=O)NCc1ccc(-n2cncn2)cc1 (stereo not given),-5.14
21,COc1ccc(Br)cc1SCCC(N)=O,101.3
22,CC(C)C(C)NC(=O)Nc1cccn(C)c1=O (stereo not given),14.72
23,N#Cc1cccc(NC2CC(=O)N(Cc3cccc(F)c3)C2)n1 (stereo not given),7.096
24,Cc1noc2ncnc(NC(CC(C)(C)C)c3cccnc3)c12 (stereo not given),-8.396
25,Cc1nc(NCCc2ccc(Cl)cc2)cc(C(=O)N2CCOCC2)n1,8.895
26,COc1cccc(CN2CC[C@H](NC(C)=O)[C@@H](O)CC2)c1F,34.02
27,COc1ccc2c(c1)C(C(=O)N(C)CCc1scnc1C)CC(=O)N2 (stereo not given),13.25

row,Compound,Percent Effect [%]
1,CSc1ncccc1C(=O)N1CCC2(CC1)OCCCC2O (stereo not given),-4.189
2,CCOCCCNc1ncc(-c2cccc(F)c2)c(-c2nccn2C)n1,61.85
3,Cc1n[nH]cc1CNCC1(c2ccc3c(c2)OCO3)CCOCC1.Cl,4.447
4,Cc1ccccc1C1(CNC(=O)NC(C)c2nncn2C)CC1 (stereo not given),118.5
5,O=C(O)COc1ccc(CN2CCCC(Cc3cccnc3)C2)cc1 (stereo not given),125.7
6,Cc1nc(C)c(CNCc2nnc3n2CCCC3C(F)(F)F)s1 (stereo not given),-2.721
7,CC(C)CNc1nc(C(=O)/N=c2\[nH]nc(C(C)(C)C)s2)cs1,9.925
8,Cc1cccc(CNc2n[nH]c(C)n2)c1,94.75
9,Cc1cccc(C(=O)N2CCCCC2c2nc(C)cs2)n1 (stereo not given),80.1
10,CCN(C)CC1CCN(c2ncc(Br)cn2)C1 (stereo not given),-2.721
11,Cn1cc(CN2CC[C@@H]3[C@@H]2CCN3C(=O)c2cccc(F)c2)cn1.O=C(O)C(F)(F)F,-56.05
12,CC(C(=O)N1CCC(Nc2cccnn2)CC1)n1ccnc1 (stereo not given),3.754
13,COc1cc2c(cc1OC)CN(Cc1ncccc1C(=O)O)CC2,-6.886
14,CCCOCCNc1nc2c(s1)c(C)nn2C,-0.9549
15,NCc1n[nH]c(=O)n1-c1ccccc1Oc1ccccc1,-5.025
16,COCc1cccc(C(=O)N2CCCCC2c2nccs2)c1 (stereo not given),13.03
17,COc1cccc2c1OCC(C(=O)N1CCC(NS(C)(=O)=O)CC1)C2 (stereo not given),16.61
18,COCc1nc(C(=O)N2CCCC2c2ccccc2C)cs1 (stereo not given),8.95
19,O=C(NCCc1nncn1C1CC1)C1(c2ccccc2)CCC1,-10.81
20,Cc1cc(C)c2nc(C)c(C(=O)N3CCC(CCN(C)C)CC3)cc2c1,84.1
21,O=C(O)C(F)(F)F.O=C(c1ccoc1)N1CCOC2(COCCN(CC3CC3)C2)C1 (stereo not given),89.02
22,CCS(=O)(=O)c1ccc2oc([C@H]3CCN(CC4CCCCC4)C3)nc2c1,-4.53
23,COc1ccc(-c2cccc(-c3ccn(CC4COCCO4)n3)c2)nn1 (stereo not given),-12.89
24,Cc1cnc(N2CC[C@@H](N3CCOCC3)[C@@H]2Cc2ccncc2)nc1.O=C(O)C(F)(F)F.O=C(O)C(F)(F)F,-9.199
